Measurements taken from the supplement of paper PMC6555819.

What was measured:
Experiment in all cases: PBM binding z-score (relative to random genomic background probes); higher = stronger binding; sequences stand for … in GC…GCGATTGACAGCGTAGAATGAAGG
[1] = system: FXR:RXRa (NR concentration 270 nM, RXRa partner concentration 90 nM)
How it was run: (§1)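 For binding z-scores, the reference was random background probes on custom Agilent 4×180K protein-binding microarrays. These arrays were incubated 1 h with ligand-free nuclear receptor dimers in PBS pH 7.4, 2% milk, 0.02% Triton X-100, 1 mM DTT, 0.2 mg/mL BSA and 0.4 mg/ml salmon testes DNA. Fluorescence was scanned after antibody detection of each partner (one per run) and regression-normalized.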

[2] = system: LXRa:RXRa (NR concentration 270 nM, RXRa partner concentration 90 nM)
How it was run: as §1

[3] = system: LXRa homodimer (NR concentration 270 nM)
How it was run: as §1

[4] = system: LXRb:RXRa (NR concentration 270 nM, RXRa partner concentration 90 nM)
How it was run: as §1

[5] = system: LXRb homodimer (NR concentration 270 nM)
How it was run: as §1

[6] = system: PPARa:RXRa (NR concentration 270 nM, RXRa partner concentration 90 nM)
How it was run: as §1

[7] = system: PPARg:RXRa (NR concentration 180 nM, RXRa partner concentration 90 nM)
How it was run: as §1

[8] = system: PPARg:RXRa 270nM:90nM, anti-RXR (NR concentration 270 nM, RXRa partner concentration 90 nM)
How it was run: as §1

[9] = system: PPARg:RXRa 30nM:10nM, anti-RXR (NR concentration 30 nM, RXRa partner concentration 10 nM)
How it was run: as §1

[10] = system: PPARg:RXRa 90nM:30nM, anti-RXR (NR concentration 90 nM, RXRa partner concentration 30 nM)
How it was run: as §1

[11] = system: PPARg:RXRa DBDmut IVT, anti-RXR (DBD mutation: RXRa K156A/R161A, NR concentration 270 nM, RXRa partner concentration 90 nM)
How it was run: as §1

[12] = system: PPARg:RXRa IVT, anti-PPARg (NR concentration 270 nM, RXRa partner concentration 90 nM)
How it was run: as §1

[13] = system: PPARg DBDmut:RXRa IVT, anti-PPARg (DBD mutation: PPARg1 K132A/R137A, NR concentration 270 nM, RXRa partner concentration 90 nM)
How it was run: as §1

[14] = system: PPARg DBDmut IVT, anti-PPARg (DBD mutation: PPARg1 K132A/R137A, NR concentration 270 nM)
How it was run: as §1

[15] = system: PPARg homodimer (NR concentration 180 nM)
How it was run: as §1

[16] = system: PXR:RXRa (NR concentration 270 nM, RXRa partner concentration 90 nM)
How it was run: as §1

[17] = system: PXR homodimer (NR concentration 270 nM)
How it was run: as §1

[18] = system: RARa:RXR (NR concentration 270 nM, RXRa partner concentration 90 nM)
How it was run: as §1

[19] = system: RARa homodimer (NR concentration 270 nM)
How it was run: as §1

[20] = system: RARb:RXRa (NR concentration 270 nM, RXRa partner concentration 90 nM)
How it was run: as §1

| Sequence | PBM binding z-score [1] | PBM binding z-score [2] | PBM binding z-score [3] | PBM binding z-score [4] | PBM binding z-score [5] | PBM binding z-score [6] | PBM binding z-score [7] | PBM binding z-score [8] | PBM binding z-score [9] | PBM binding z-score [10] | PBM binding z-score [11] | PBM binding z-score [12] | PBM binding z-score [13] | PBM binding z-score [14] | PBM binding z-score [15] | PBM binding z-score [16] | PBM binding z-score [17] | PBM binding z-score [18] | PBM binding z-score [19] | PBM binding z-score [20] |
| --- | --- | --- | --- | --- | --- | --- | --- | --- | --- | --- | --- | --- | --- | --- | --- | --- | --- | --- | --- | --- |
| GCATATAGGTACTACAAGGTGAAAGTCCGATTGT | 0.689 | -0.132 | -0.343 | 0.0572 | -0.233 | 0.972 | 0.697 | 0.784 | 0.264 | 0.566 | 1.67 | 1.24 | 0.887 | 0.583 | 0.651 | 0.2 | -0.351 | 1.36 | -0.147 | 0.285 |
| CGGACTGGGGCATAAGGTTACCATAAGCCAGCCC | 0.339 | 2.09 | -0.514 | 1.11 | -0.487 | 2.78 | 4.19 | 4.81 | 2.94 | 4.56 | 4.08 | 5.2 | 1.2 | 1.32 | 1.19 | 0.635 | -0.0559 | 1.48 | -0.515 | 1.78 |
| TCATAGAGGTAATACAGGTGAAAGTCGGCATCTA | 0.717 | 1.43 | -0.283 | 0.754 | -0.377 | 1.85 | 0.997 | 1.86 | 3.1 | 2.46 | 2.41 | 1.82 | 0.716 | 0.411 | 0.49 | 0.522 | -0.0711 | 1.04 | 0.214 | 0.478 |
| ACTAGTTGGTCAGCTGAGGTCACAAACAATTCGG | 2.51 | 2.67 | 2.22 | 3.43 | 0.432 | 3.72 | 1.41 | 2.05 | 0.167 | 1.14 | 1.09 | 2.67 | -0.0448 | 0.681 | 2.75 | 5.42 | 1.38 | 4.65 | 1.05 | 3.53 |
| TAGCCTAGGTCATTCAGGGCCCAGTATAGAAAGC | 4.66 | 3.59 | 0.608 | 2.37 | 0.858 | 3.62 | 1.96 | 2.34 | 0.126 | 1.56 | 1.83 | 2.54 | 0.246 | -0.28 | 1.19 | 1.88 | -0.155 | 2.32 | -0.0549 | 3.54 |
| GCGACTGGGGCAAAGCAGGTTACCAGAAGGTTGG | 0.766 | 0.129 | -0.462 | 0.0356 | -1.38 | 1.3 | 1.17 | 1.42 | -0.461 | 0.594 | 4.49 | 3.54 | -1.13 | -0.78 | 0.00244 | 0.34 | -0.469 | 0.321 | -0.876 | 1.1 |
| ATCTCTAGGTAACCAAGTACAGTGAATGCCGAAC | 0.125 | 0.246 | 0.247 | 0.353 | 0.673 | 0.645 | 0.752 | 0.425 | 0.0273 | 0.341 | 3.29 | 3.07 | 1.88 | 1.42 | 0.713 | 0.0867 | 0.597 | -0.0145 | 1.1 | 0.347 |
| CATACAGGGTCAGCTAGGCCAGAATAGGGACGGC | 4.83 | 3.22 | -0.0324 | 2.38 | -0.0852 | 4.55 | 3.66 | 3.09 | 0.879 | 2 | 0.915 | 2.41 | 0.965 | 0.203 | 0.999 | 2.22 | 0.0161 | 2.91 | 0.818 | 4.16 |
| CGAACGAGGGCATGAGTTTATAGCAAATGCCGAT | 0.448 | 0.306 | -0.244 | 0.294 | -1.03 | 1.43 | 1.45 | 1.38 | 0.138 | 0.962 | 3.26 | 2.5 | 0.366 | -0.357 | 0.413 | 1.65 | 1.18 | 0.678 | -0.149 | 2.11 |
| AGTCAAAGTTAAGGACGAGGTAACGTAAAGCACG | -0.0625 | -0.031 | -0.464 | -0.186 | -0.644 | 0.245 | 0.85 | 0.357 | 0.301 | 0.179 | -0.606 | 0.576 | -0.425 | 0.362 | -0.757 | -0.127 | 0.18 | 1.19 | 0.205 | 0.889 |
| GCGACCGGGGCATCAGCAGGTTACCATAACTTAA | 0.256 | 0.277 | -0.271 | 0.643 | -0.263 | 1.17 | 0.512 | -0.0952 | -0.743 | -0.899 | 0.0389 | 0.384 | -1.59 | -1.19 | 0.373 | 0.411 | -0.173 | 0.981 | -0.42 | 1.3 |
| GCGACTGGGGCATCAGCAGGATACCATAACTTAA | -0.587 | -0.962 | -0.678 | -0.508 | -0.969 | 0.0763 | 0.883 | 0.422 | -0.491 | -0.212 | 3.9 | 2.61 | -1.01 | -0.959 | -0.175 | -0.691 | -0.304 | -0.475 | -0.756 | 0.233 |
| GGAACGAAGGCAAGTTGATAGCAGAGTTTGATGG | -0.951 | -0.918 | -0.858 | -1.13 | -1.2 | -0.649 | 0.469 | -0.479 | -0.377 | -0.674 | -0.11 | -0.659 | 0.0164 | -0.632 | -0.995 | -0.665 | -0.247 | -0.931 | -0.746 | -0.503 |
